Among the test systems are HCT-15 colon; HT29 colon; SNB-75 CNS; SNB-19 CNS; U251 CNS; PC-3 prostate; SK-MEL-5 melanoma; UACC-62 melanoma; LOX IMVI melanoma; SK-MEL-28 melanoma; SK-MEL-2 melanoma; EKVX NSCLC; SN12C renal; UO-31 renal; TK-10 renal; ACHN renal; CAKI-1 renal; A498 renal; MOLT-4 leukemia; CCRF-CEM leukemia.
Test in all cases: NCI-60 one-dose screen, 48 h (100 = growth as untreated, 0 = no growth, -100 = all killed)
Conditions in all cases: 10 µM unless noted

Several values for one entry are separate records, joined by “and”; a condition that tells them apart may be missing. Identical values can stand only once. About 83,000 compounds went through this panel and 20% of them were active in at least one assay; those are over-represented in the sample as a whole.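 96-well plates, one dose, 48 hours. Percent growth reported; active if below 10.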 Unmarked numbers belong to inactive results. Activity calls are given as the source filed them.

With `O=C1C(=C(O)c2ccccc2)C(=O)c2ccccc21`, the growth in the test with HCT-15 colon was 102%; in the test with HT29 colon it was 109%; with SNB-75 CNS, 76.5%; in the test with SNB-19 CNS, 98.1%; with U251 CNS it was 109%; in the test on PC-3 prostate, 94.5%. The growth in the test on SK-MEL-5 melanoma is 107%; in the test with UACC-62 melanoma, 96%; with LOX IMVI melanoma, 99%; with SK-MEL-28 melanoma it was 105%; in the test on SK-MEL-2 melanoma it was 105%; in the test on EKVX NSCLC, 104%. Besides, the growth in the test on SN12C renal was 102%; in the test on UO-31 renal, 85.5%; with TK-10 renal it was 111%; in the test with ACHN renal, 103%; with CAKI-1 renal it was 92.9%; in the test on A498 renal it was 123%. Also, the growth with MOLT-4 leukemia was 116%.
Take `C=C[C@]1(C)C=C2CC[C@@H]3C(C)(C)C(=O)CC[C@@]3(C)[C@@H]2CC1`: the growth with HCT-15 colon was 106%; in the test on HT29 colon, 102%; with SNB-75 CNS, 90.5%; in the test on SNB-19 CNS it was 108%; in the test with U251 CNS, 98.5%; in the test on PC-3 prostate, 98.8%. Moreover, the growth in the test with SK-MEL-5 melanoma is 109%; in the test with UACC-62 melanoma it was 97.9%; with LOX IMVI melanoma, 99.5%; in the test on SK-MEL-28 melanoma, 113%; in the test with SK-MEL-2 melanoma it was 106%; in the test on EKVX NSCLC, 101%. The growth with SN12C renal is 99%; with UO-31 renal it was 17.9%; in the test on TK-10 renal, 98.7%; with ACHN renal, 106%; in the test on CAKI-1 renal, 84%; in the test on A498 renal it was 90.6%. The growth with CCRF-CEM leukemia was 101%; with MOLT-4 leukemia, 109%.
As to `C=C(CNCCO)[C@@H]1CC[C@]2(CO)CC[C@]3(C)[C@H](CC[C@@H]4[C@@]5(C)CCC(NCCc6ccc(O)cc6)C(C)(C)[C@@H]5CC[C@]43C)[C@@H]12` (stereo partly specified), the growth is -88.4% (active) in the test on HCT-15 colon; -68.7% (active) in the test with HT29 colon; -97.8% (active) with SNB-75 CNS; -72.9% (active) in the test on SNB-19 CNS; -92.7% (active) with U251 CNS; -43.4% (active) in the test on PC-3 prostate. The growth with SK-MEL-5 melanoma is -95.3% (active); in the test with UACC-62 melanoma, -81.5% (active); in the test with LOX IMVI melanoma it was -89.8% (active); in the test with SK-MEL-28 melanoma, -94.1% (active); in the test on SK-MEL-2 melanoma it was -84.1% (active); in the test on EKVX NSCLC it was -75.3% (active). Also, the growth was -73.7% (active) in the test on SN12C renal; -95.4% (active) with UO-31 renal; -89.4% (active) with TK-10 renal; -96.6% (active) in the test with ACHN renal; -85.8% (active) in the test with CAKI-1 renal; -87.5% (active) in the test with A498 renal. For the same compound, the growth in the test on MOLT-4 leukemia was -30.3% (active).
`N=C(N)c1ccc(-c2ccc(-c3ccc(F)cc3)s2)nc1`: the growth in the test on HCT-15 colon was 10.4%; in the test with HT29 colon it was 8.67% (active); with SNB-75 CNS, 100%; in the test with SNB-19 CNS it was 80.1%; with U251 CNS, 22.3%; in the test with PC-3 prostate, 65.3%. The growth was 77% in the test on SK-MEL-5 melanoma; 95.9% with UACC-62 melanoma; 18.6% in the test with LOX IMVI melanoma; 102% in the test on SK-MEL-28 melanoma; 101% in the test on SK-MEL-2 melanoma; 79.3% in the test with EKVX NSCLC. The growth is 75.3% in the test with SN12C renal; 74.1% with UO-31 renal; 108% in the test on TK-10 renal; 76% with ACHN renal; 65.4% with CAKI-1 renal; 79% in the test with A498 renal. Also, the growth in the test with CCRF-CEM leukemia was 47.8%; in the test with MOLT-4 leukemia, 26.3%.
`O=C(N=Nc1c(O)[nH]c2ccccc12)Nc1ccccc1Cl`: the growth with HCT-15 colon was 68.1%; in the test with HT29 colon it was 101%; in the test on SNB-75 CNS it was 82%; in the test on SNB-19 CNS it was 91.1%; with U251 CNS, 92.2%; in the test on PC-3 prostate, 92.5%. Further, the growth in the test with SK-MEL-5 melanoma is 87.6%; with UACC-62 melanoma it was 78.8%; in the test on LOX IMVI melanoma, 96.5%; in the test with SK-MEL-28 melanoma, 105%; in the test on SK-MEL-2 melanoma, 102%; in the test with EKVX NSCLC it was 86.6%. Moreover, the growth in the test on SN12C renal was 86.4%; in the test on UO-31 renal, 68.1%; in the test on TK-10 renal, 107%; in the test on ACHN renal, 99%; in the test with CAKI-1 renal, 80.5%; in the test with A498 renal it was 96.5%. Further, the growth is 91.9% with CCRF-CEM leukemia and 93.3% with MOLT-4 leukemia.
Take `O=C(/C=C/c1ccc(Cl)s1)c1ccc(Cl)s1`: the growth in the test with HCT-15 colon is 88.2% and 90.7%; with HT29 colon it was 74.5% and 94%; in the test with SNB-75 CNS, 106% and 102%; in the test on SNB-19 CNS, 94.6% and 99.5%; in the test with U251 CNS it was 92.8% and 93.3%; in the test on PC-3 prostate, 92.6% and 105%. In addition, the growth in the test with SK-MEL-5 melanoma was 96% and 96.6%; in the test on UACC-62 melanoma it was 94.7% and 99.6%; in the test with LOX IMVI melanoma, 78.8% and 87.8%; with SK-MEL-28 melanoma, 103% and 112%; in the test with SK-MEL-2 melanoma, 100% and 109%; with EKVX NSCLC, 98.3%. Also, the growth is 93.3% and 91% in the test on SN12C renal; 82.8% with UO-31 renal; 94.9% and 88.9% in the test on TK-10 renal; 93.9% and 101% in the test on ACHN renal; 92.4% in the test on CAKI-1 renal; 97.8% in the test on A498 renal. Moreover, the growth in the test on MOLT-4 leukemia is 95.1% and 88.9%.
For the compound `Cc1nc2sc(C(=O)Nc3cccc4ncccc34)c(N)c2cc1C(C)O` (stereo unspecified), the growth is 64.1% in the test on HCT-15 colon; 52.8% in the test on HT29 colon; 76.6% with SNB-75 CNS; 67.8% in the test with SNB-19 CNS; 83.4% in the test with U251 CNS; 72.9% with PC-3 prostate. Further, the growth in the test with SK-MEL-5 melanoma was 56.8%; in the test with UACC-62 melanoma, 42.9%; in the test on LOX IMVI melanoma, 73.8%; with SK-MEL-28 melanoma, 67.3%; with SK-MEL-2 melanoma, 35.3%; in the test with EKVX NSCLC, 88.4%. Further, the growth with SN12C renal was 91.8%; in the test on UO-31 renal, 81.5%; in the test with TK-10 renal it was 103%; in the test on ACHN renal, 93.4%; with CAKI-1 renal, 89.7%; in the test on A498 renal, 48.1%. Moreover, the growth in the test on MOLT-4 leukemia is 64%.

Source of the values: PubChem BioAssay (NCI).
